According to PubChem BioAssay (NCATS):
Inconclusive results are not listed. Unmarked numbers belong to inactive results. Calls come from the whole dose curve.

test: Cell Viability - MRC5 (AID 434); details: MRC5 lung fibroblast viability, qHTS;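 note: potency reflects cytotoxicity seen as loss of intracellular ATP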
Excerpt: NIH Chemical Genomics Center [NCGC]
NIH Molecular Libraries Screening Centers Network [MLSCN]
National Institutes of Environmental Health Sciences [NIEHS]
National Toxicology Program [NTP]
We have developed a 1536-well cell-based assay for quantitative high throughput screening (qHTS) against a number of cell lines to determine in vitro cytotoxicity of small molecules. This particular assay uses the MRC5 cell line which is derived from normal human lung fibroblasts.
NCGC Assay Protocol Summary:
The CellTiter-Glo luminescent cell viability assay (Promega) is a homogeneous method to measure the number of viable cells in culture. The end point readout of this assay is based on quantitation of intracellular ATP, an indicator of metabolic activity, using the luciferase reaction. Luciferase catalyzes the oxidation of beetle Luciferin to oxyluciferin and light in the presence of ATP. The luminescent signal is proportional to amount of ATP present.
Using the CellTiter-Glo luminescent cell viability assay, the amount of cellular ATP was measured in the MRC5 cell line with complete culture medium following compound treatment for 40 hours. The assay was performed in opaque white Kalypsys 1536-well plates. In the screen, tamoxifen and doxorubicin were used as positive controls. Library compounds were measured for their ability to cause acute toxicity in the cell line, as reflected by a decrease in intracellular ATP levels, in a concentration-dependent manner. Data were normalized to the controls for basal activity (DMSO only) and 100% inhibition (100 uM tamoxifen). AC50 values were determined from concentration-response data modeled with the standard Hill equation.
qHTS protocol for CellTiter Glo MRC5 cellular assay
[Step] [Parameter] [Value] [Description]
1. Reagent; 5 uL; 1500 MRC5 cells/well
2. Time; 5 hr; 37 °C incubation
4. Controls; 23 nL; Tamoxifen 0.34 uM to 100 uM & Doxorubicin 0.02 nM to 100 uM
5. Time; 40 hr; 37 °C incubation
6. Reagent; 5 uL; CellTiter Glo reagent
7. Time; 20 min; Room Temperature
8. Detection; Luminescence; Viewlux plate reader
Keywords: cell viability, cytotoxicity, MRC5 cell line, luminescence, NTPHTS, NTPHTS_NCGC, NIEHS, EPA, DSSTox, MLSMR, MLSCN, NIH Roadmap, qHTS, NCGC
Potency is the fitted concentration of half-maximal effect.

Structure (SMILES)	Potency [µM]
CC1=C2[C@@H]([C@H](C)CC[C@H]2/C=C(\C)C(=O)O)[C@H](O)C1	> 92
CCCCCCCC/C=C\CCCCCCCC(=O)O	> 92
CC(O)CO (stereo not given)	> 92
CCOc1ccc2c(c1)C(C)=CC(C)(C)N2	> 92
CCCCCCCC(=O)O	> 92
CC1=C(/C=C/C(C)=C/C=C/C(C)=C/CO)C(C)(C)CCC1	> 92
O=CCCCC=O	> 92
CCCCC/C=C\C/C=C\CCCCCCCC(=O)O	> 92
O=C(O)CCC(=O)C(=O)O	> 92
IC(I)I	> 92
O=S(=O)(O)O	> 92
CC(C)=O	> 92
CCOC(C)=O	> 92
Cc1ccccc1	> 92
Nc1ccn([C@H]2CS[C@@H](CO)O2)c(=O)n1	> 92
